Values joined by “and” are separate entries in the source; they are usually repeats but may differ in a detail not shown here. Equal entries are not always repeated. Records with an inconclusive call do not appear. Values without a mark were called inactive. Active and inactive are the calls of the source. Calls come from the whole dose curve; as a rule, active = well fitted activation curve with a large enough effect in the repeat runs; inconclusive = weak or mixed curves; inactive = no such curve, though single readings can be large or run the other way.
biological target: Nuclear receptor subfamily 1 group I member 3 (Homo sapiens) (UniProt Q14994); experiment: qHTS assay to identify small molecule agonists of the constitutive androstane receptor (CAR) signaling pathway (AID 1224839); conditions: HepG2 hCAR CYP2B6-luciferase, agonist mode, 24 h; series mostly up to 92.4 µM; activation: at the top concentration; note: nearly all actives have a fitted effect of over 15% in size
Sequence (Q14994 whole entry, looked up): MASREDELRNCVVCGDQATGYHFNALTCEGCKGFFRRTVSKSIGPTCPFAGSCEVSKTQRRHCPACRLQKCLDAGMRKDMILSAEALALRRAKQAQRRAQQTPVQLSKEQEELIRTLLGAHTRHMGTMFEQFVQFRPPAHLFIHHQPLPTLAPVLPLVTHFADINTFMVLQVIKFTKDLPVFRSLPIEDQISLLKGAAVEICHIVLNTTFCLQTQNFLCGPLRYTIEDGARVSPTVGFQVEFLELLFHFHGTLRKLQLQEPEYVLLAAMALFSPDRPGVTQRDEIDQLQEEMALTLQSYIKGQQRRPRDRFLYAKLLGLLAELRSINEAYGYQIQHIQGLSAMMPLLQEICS
Procedure, shortened: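 HepG2 cells stably co-transfected with hCAR and a CYP2B6-2.2kb luciferase reporter; compounds at 15 concentrations with 0.75 uM PK11195 present. After 24 hr at 37 C, luciferase read by ONE-Glo luminescence.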
% is set by controls: 0 for no effect and ±100 for the full control effect; potency is the fitted concentration of half-maximal effect.

SMILES | activation | Potency
CCCCCCCCCCCCCCCC[N+](C)(C)CCN(Cc1ccc(OC)cc1)c1ncccn1 | -3.08% [at 42.5 µM] | –
O=C(Oc1cccc2cccnc12)c1ccccc1 | -14.1% [at 42.5 µM] | –
O=C(Nc1cccc(C(F)(F)F)c1)c1cc(Br)cc(Br)c1O | 14.3% | –
O=C(O)c1cc(O)c2c(c1)C(=O)c1cccc(O)c1C2=O | -0.0072% | –
Oc1ccc(Cl)cc1Sc1cc(Cl)ccc1O | – | inactive
CCCCCCCCCOC(=O)c1ccc(O)cc1 | -4.55% | –
CCCCN1C(=O)[C@@H]([C@H](O)C2CCCCC2)NC(=O)C12CCN(Cc1ccc(Oc3ccc(C(=O)O)cc3)cc1)CC2 | -3.49% | –
O=c1cc(-c2ccc(O)cc2)oc2cc(O)cc(O)c12 | – | 24.7 µM (active) and 61.1 µM (active)
CC(=O)S[C@@H]1CC2=CC(=O)CC[C@]2(C)[C@H]2CC[C@@]3(C)[C@@H](CC[C@@]34CCC(=O)O4)[C@H]12 | -11.4% | –
CCCCCCCC[N+](CCCCCCCC)(CCCCCCCC)CCCCCCCC | -21.1% | –
Nc1ccc2c3c(cccc13)-c1ccccc1-2 | – | 21.9 µM (active)
CCC(CN)=C(c1ccccc1)c1ccccc1 | 3.53% [at 42.5 µM] | –
CCCCCCCCCCCCCCCC(=O)OC[C@H](O)[C@H]1OC(=O)C(O)=C1O | -3.82% | –
CN(C)c1ccc(SC#N)cc1 | -0.0188% | –
CCOc1nc2cccc(C(=O)OC(C)OC(=O)OC3CCCCC3)c2n1Cc1ccc(-c2ccccc2-c2nn[nH]n2)cc1 (configuration not stated) | 3.18% | –
CCN(Cc1cccnc1)C(=O)c1cccc(Cl)c1[C@]1(C)C(=O)N(Cc2ccc(OC)cc2OC)c2ccc(Cl)cc21 | 5.96% | –
Nc1ccc2cc(S(=O)(=O)O)cc(O)c2c1N=Nc1ccccc1C(F)(F)F | 4.43% | –
CCOC(=O)c1nc(C(Cl)(Cl)Cl)n(-c2ccc(Cl)cc2Cl)n1 | -2.88% | –
CN1CCC(Nc2ncc3ncnc(Nc4ccc(F)c(Cl)c4)c3n2)CC1 | -23.7% [at 42.5 µM] | –
Cc1nc(-c2ccc3c(c2)CCN(CCC2CCC(NC(=O)/C=C/c4ccc(F)cc4)CC2)CC3)no1 (configuration not stated) | -2.8% [at 42.5 µM] | –
C/C=C1/C(=O)C[C@H]2[C@@H]3CCC4=CC(=O)CC[C@]4(C)[C@H]3CC[C@]12C | – | 8.61 µM (active)
CSc1ccc2c(c1)C(N1CCN(C)CC1)Cc1ccccc1S2 (configuration not stated) | -5.95% [at 42.5 µM] | –
